Laboratory results taken from the supplement of paper PMC6555819.

test system: VDR:RXRa (NR concentration 270 nM, RXRa partner concentration 90 nM); assay: PBM binding z-score (relative to random genomic background probes); higher = stronger binding; sequences stand for … in GC…GCGATTGACAGCGTAGAATGAAGG
Experimental: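 Protein-binding microarray (Agilent 4x180K custom design, double-stranded 60-nt probes: 5' GC cap, 34-nt variable region, 24-nt constant primer region; full probe sequence given). Purified or IVT nuclear receptor:RXRα heterodimers (3:1 NR:RXRα, mostly 270:90 nM) or homodimers were incubated for 1 h in PBS with 2% milk and no ligand, then detected with Alexa488 antibodies. Fluorescence from o1-orientation probes (~5 replicates averaged) was converted to z-scores against 500 random hg19 background probes. Variable regions are seed direct-repeat (DR0–DR5) sites, all their single-nucleotide variants and half-site ablations.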

GATACAGGGCCAAGGCCAGAGTACGCGTATTGAT was tested. Which PBM binding z-score did it give?
The PBM binding z-score was -0.59.

For ACTATGAGTTGACTTAGGGCAACCGATACGACGC, which PBM binding z-score is on record?
Its PBM binding z-score is 1.16.

CCTGCTAGGTCATGGTTAGCTAATCTACAGTATG was tested. Which PBM binding z-score did it give?
Its PBM binding z-score is 1.39.

TCTTGTAGATCAATAGAGGTCAAGAAAGTGCGCT was tested. Which PBM binding z-score did it give?
Its PBM binding z-score is 4.77.

For CCTCACGGGTCACTCCAGGTTATAGCATCGGAGT, which PBM binding z-score is on record?
Its PBM binding z-score is 4.07.

How did the PBM binding z-score turn out when ATATGTAGGTTAGCTGGGGTCATTCAAACTAGGC was run?
Its PBM binding z-score is 6.37.

For CCTTACGGGTCACTCCAGGTTATAACATCGGAGT, which PBM binding z-score is on record?
Its PBM binding z-score is 4.09.

For GCTAGCAGGACATTTGGGTCACTCAATGACGGGC, which PBM binding z-score is on record?
Its PBM binding z-score is 0.429.

With GCGACTGGGGCATCAGCAGGTTACCAGAACTTAA as the sequence, how does the PBM binding z-score read?
The PBM binding z-score was -0.205.

Which PBM binding z-score does the source give for CCTATGAGTTGACCATAAGGGCAACCGAAGCTCG here?
The PBM binding z-score was 0.81.

TCTTGTAGATCAACAGAAGGTTAAGAAAGATCGA was tested. Which PBM binding z-score did it give?
Its PBM binding z-score is 0.765.

CCTCCTAGGTCATGGTCAGCTAATCTACAGTATG was tested. Which PBM binding z-score did it give?
The PBM binding z-score was 1.93.

How did the PBM binding z-score turn out when TCTTGTAGATCAGCAGGTTAAGAAAGCTGGCCAA was run?
Its PBM binding z-score is 0.357.

For TCTCGTAGATCAACAGGAGGTTAAGAAAGATCGA, which PBM binding z-score is on record?
The PBM binding z-score was 0.875.

Which PBM binding z-score does the source give for ATACCAAGCTGATCGTGAGGTCGTTGATACTAAC here?
Its PBM binding z-score is 1.38.

For GCGACTGGGGCAAAGCAGGTTAGCATAAGGTTGG, which PBM binding z-score is on record?
Its PBM binding z-score is -0.429.

For TCTTGTAGATCAATAGCGGTTAAGAAAGTGCGCT, which PBM binding z-score is on record?
Its PBM binding z-score is 0.46.

For AGAACGAGGGCTCGCTGAGTTGATAGCAGAGTAG, which PBM binding z-score is on record?
Its PBM binding z-score is -0.517.

CCGACTGGGGCAAATGTTACCATACTCAGTACGA was tested. Which PBM binding z-score did it give?
Its PBM binding z-score is -0.22.

For TAGCCTAGGTCATGGGCCAATATACCACGCGAAC, which PBM binding z-score is on record?
Its PBM binding z-score is 2.06.

How did the PBM binding z-score turn out when CAGCCTAGGTCATGGCCAGTATAGGAGGAACGTT was run?
The PBM binding z-score was 1.84.

For TTACCAAGGTGAGCTGAGGTCATTGATCCAACTC, which PBM binding z-score is on record?
Its PBM binding z-score is 5.79.

Which PBM binding z-score does the source give for AATACAGGGTCACTAGGCCAGTGTAGGTACGAAT here?
The PBM binding z-score was 4.26.

How did the PBM binding z-score turn out when CAAACTATGTCACAGAGGTCAAAGTCCGTGCGTA was run?
The PBM binding z-score was 6.63.

For TCGAGAAGGTTACCAATGGGGCATTCAGCTTTCT, which PBM binding z-score is on record?
Its PBM binding z-score is 0.778.

Which PBM binding z-score does the source give for TCTATTAGTTGAAGCGCAACCGACGAGTCCGTTT here?
Its PBM binding z-score is 0.736.

CTACCAAGGTAAACAAGGTCGTTGATTACTATTC was tested. Which PBM binding z-score did it give?
The PBM binding z-score was 4.73.

With ATCTCTAGGTAACTAGTTCAGTGAAAGAGAGGAC as the sequence, how does the PBM binding z-score read?
The PBM binding z-score was 0.369.

How did the PBM binding z-score turn out when GCTCGGTGGACAAGGTCAGAGCTTTGTCCGTAGA was run?
The PBM binding z-score was 1.48.

GCAAGCAGGCCATTTGGGTCACTCAATGACGGGC was tested. Which PBM binding z-score did it give?
The PBM binding z-score was 0.865.

With TTACCAAGGTGAAAGGTCGTAGATGCACGCCTTG as the sequence, how does the PBM binding z-score read?
The PBM binding z-score was 3.04.

How did the PBM binding z-score turn out when CCTTACGAGTCACGAGGTTATAGCACGACGAGCG was run?
Its PBM binding z-score is 1.7.

With AGAATGAGGTTAATATCAGGGAAACAGAATACAT as the sequence, how does the PBM binding z-score read?
The PBM binding z-score was 1.04.

CCTTACGGGTCACGAGGTTATCGCACGACGAGCG was tested. Which PBM binding z-score did it give?
Its PBM binding z-score is 5.31.

CCTTACGGGTCACGAGGATATAGCACGACGAGCG was tested. Which PBM binding z-score did it give?
Its PBM binding z-score is 3.9.

For ACAAGCAGGCCAAGTTTGGGTCACTCAAACAAAG, which PBM binding z-score is on record?
The PBM binding z-score was 0.676.

How did the PBM binding z-score turn out when CCTAGCAGGCCAGTCTGGGTCACTCAAGGCTTGA was run?
The PBM binding z-score was 0.512.

Which PBM binding z-score does the source give for GGAACGAGGGCAAGGTTGATAGCATCTGTCGACG here?
The PBM binding z-score was 0.638.

GGACCGAGGGCAAAGTTGATAGCATCTGTCGACG was tested. Which PBM binding z-score did it give?
Its PBM binding z-score is 0.837.

For TGAATGAGGTTATAAGATCAGGGGACGTTGCAAA, which PBM binding z-score is on record?
Its PBM binding z-score is 1.16.
